# Screening data as filed in PubChem.
# Shown are actives, neighbours in structure and some others; about 2.4% of the full set was active somewhere.
# Cruzain noTriton: inhibitors of Trypanosoma cruzi cruzain without detergent. 200,000 tested, 2.3% active. purified cruzain, Z-FR-AMC fluorescence, no detergent. AID 1476. Potency, µM, for inactives: max response, negative = inhibition, most hits filed as inhibitors. P25779;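 also: plate controls were enzyme without inhibitor for no effect and buffer without enzyme for full effect; nearly all actives have a fitted effect of over 40% in size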
# Target sequence (P25779 123-467 limits assumed): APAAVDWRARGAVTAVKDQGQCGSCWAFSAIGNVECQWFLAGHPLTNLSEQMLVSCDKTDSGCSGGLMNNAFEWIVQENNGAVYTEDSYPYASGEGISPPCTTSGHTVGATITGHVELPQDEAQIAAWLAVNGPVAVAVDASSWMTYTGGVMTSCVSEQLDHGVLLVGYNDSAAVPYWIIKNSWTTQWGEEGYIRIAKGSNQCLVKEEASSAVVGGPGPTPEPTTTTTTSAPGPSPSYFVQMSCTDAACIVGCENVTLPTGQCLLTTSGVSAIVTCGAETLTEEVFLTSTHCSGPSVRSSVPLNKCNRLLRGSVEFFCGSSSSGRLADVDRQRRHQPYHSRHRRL
#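 Detergent-free condition (0.00005% Triton X-100) in acetate buffer pH 5.5 with DTT. 1.5 nM enzyme and compound were pre-mixed 15 min, then 2 uM Z-FR-AMC substrate added; reaction progress from fluorescence change between first and third reads (60 s).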
# Cruzain inh Det: inhibitors of Trypanosoma cruzi cruzain with detergent. P25779. 200,000 tested, 0.43% active. AID 1478. Potency, µM, without a hit: max response, negative = inhibition, most hits filed as inhibitors. purified cruzain, Z-FR-AMC fluorescence, 0.01% Triton;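 also: plate controls were neutral wells for no effect and buffer without enzyme for full effect; nearly all actives have a fitted effect of over 40% in size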
#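 Detergent-containing run (0.01% Triton X-100) in acetate buffer pH 5.5 with 5 mM DTT: enzyme at 1.5 nM final, 15 min compound preincubation at room temperature, then 2 uM Z-FR-AMC substrate. Activity taken as 60 s fluorescence increase at 360/450 nm.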
# Active calls of the source: *; ? = inconclusive. Calls follow the shape of the dose curve; as a rule, active = well fitted curve in the direction sought with a large enough effect; inconclusive = small, poorly fitted or top-dose-only effect, or another doubt; inactive = no such curve, though single readings can be large; an effect the other way counts as inactive or inconclusive. Potency is read from the fitted curve at half-maximal effect.
SMILES,Cruzain noTriton,Cruzain inh Det
Cc1ccc(-c2csc(NC(=O)CCCc3cccs3)n2)cc1,7.9µM*,0%
OCCCNC(=S)Nc1ccc2nc(-c3ccccn3)c(-c3ccccn3)nc2c1,-13%,-4%
Cc1cc(N(C)Cc2ccccc2)n2nc(-c3ccc(C(C)(C)C)cc3)nc2n1,-5%,-1%
CC(=O)c1ccc(NC(=O)C2CCC(CNS(=O)(=O)c3ccc(Br)s3)CC2)cc1 (stereo not drawn),1%,-4%
COc1cc(Cl)c(C)cc1NC(=O)c1cnc(N2CCOCC2)c2ccccc12,?,-12%
CCc1nnc(NS(=O)(=O)c2ccc(NC(=S)NC(=O)/C=C/c3ccc(C(C)C)cc3)cc2)s1,?,14µM*
O=C(Nc1ccc(N2CCN(C(=O)c3ccccc3)CC2)cc1)c1ccc(Br)o1,?,-5%
CC(Oc1ccc(-c2ccccc2)c(F)c1)c1ccn(S(=O)(=O)c2ccc(Cl)cc2)n1 (stereo not drawn),?,11%
CCc1nn(CC(=O)NCCc2ccc(OC)cc2OC)c(=O)c2cc3c(OC)cccc3n12,-8%,0%
O=C(Nc1nc2ccc(F)cc2s1)c1cccc(S(=O)(=O)N2CCc3ccccc32)c1,7.9µM*,-1%
COc1ccc(NS(=O)(=O)c2ccc(NC(=S)NC(=O)/C=C/c3ccccc3)cc2)nn1,32µM*,-13%
CN(C)C1C(=O)C(C(N)=O)=C(O)[C@@]2(O)C(=O)C3=C(O)c4c(O)ccc(Cl)c4[C@@H](O)C3C[C@@H]12 (stereo partly drawn),9%,-7%
CC(C)C[C@H](N)c1nnc(SCc2ccc(Cl)cc2Cl)o1,1%,-2%
CCCCCC(=O)Nc1nc(C)c(-c2csc(Nc3ccccc3OCC)n2)s1,7.9µM*,1%
COc1ccc(C(=O)NC(=S)Nc2cc3oc4ccccc4c3cc2OC)cc1,7.9µM*,-3%
COc1cccc(-n2c(SCc3cccc(C)c3)nc3c([nH]c4ccccc43)c2=O)c1,16µM*,-1%
N#C/C(=C/c1ccc(Cl)cc1)c1nc(-c2ccc(Br)cc2)cs1,-9%,-2%
CCOC(=O)c1[nH]c2ccc(OC)cc2c1N=CN(C)C,3%,0%
CC1CCN(S(=O)(=O)c2ccc3nc(Nc4cccc(C(F)(F)F)c4)ccc3c2)CC1,?,0%
Cc1ccc([N+](=O)[O-])cc1NC(=O)c1ccc(C(C)(C)C)cc1,-2%,-1%
COc1ccccc1NS(=O)(=O)c1cc([N+](=O)[O-])ccc1N/N=C/c1sc(N2CCOCC2)nc1-c1ccccc1,6.3µM*,-2%
O=C(NCC(c1ccc2c(c1)OCO2)N1CCN(c2ccccc2)CC1)c1ccccc1 (stereo not drawn),-14%,-2%
Cc1cc(C(=O)COC(=O)CC2Sc3ccccc3NC2=O)c(C)n1-c1ccc(Br)cc1 (stereo not drawn),4µM*,2%
Cc1oc(C)c2c(=O)cc(-c3ccc4c(c3)OCO4)cc(OC(=O)c3cccc(Cl)c3)c12,?,-4%
CN1CC[C@@]2(CCCN(C(=O)c3cccc(F)c3)C2)C1,-3%,0%
SMILES,Cruzain noTriton,Cruzain inh Det
Cc1ccccc1Cn1cc(S(=O)(=O)CC(=O)Nc2nccs2)c2ccccc21,16µM*,-7%
O=C(CSc1nnc(-c2c[nH]c3ccccc23)o1)N1CCCCC1,0%,-2%
Cc1ccc(CNC(=O)CSc2ncc3c(n2)-c2ccc(Cl)cc2N(Cc2ccccc2)S3(=O)=O)cc1,-7%,0%
CCn1c(C(=O)N2CCC(C(=O)N3CCN(c4cc(C)ccc4C)CC3)CC2)cc2sccc21,?,-10%
CCOC(=O)C1=NN(c2ccccc2)C2(S1)SC(C(C)=O)=C(C)N2c1ccccc1 (stereo not drawn),10%,-3%
COc1ccc(Nc2oc(COc3ccccc3F)nc2C#N)cc1,25µM*,-21%
Cc1ccc(C(=O)Nc2ccc(OCc3ccccc3)cc2)cc1[N+](=O)[O-],13µM*,-2%
COc1ccc(OC)c(Nc2nc(-c3sc(NC(=O)CC(C)C)nc3C)cs2)c1,-29%,-1%
CC(C)[C@@H](CC(=O)N[C@@H]1CCCC[C@H]1C(=O)N[C@H](CC(=O)N[C@@H](CCC(=O)O)CC(=O)O)Cc1ccccc1)NC(=O)C[C@H](CO)NC(=O)[C@@H]1CNCC[C@H]1N,6%,0%
COc1ccc(N=C2NC(=O)S/C2=C\c2ccc(N(C)C)cc2)cc1,?,-3%
COc1ccc(C)cc1NC(=O)C1CCC(CNS(=O)(=O)c2ccc3c(c2)CCCC(=O)N3)CC1 (stereo not drawn),?,-1%
Cc1ccc(NC(=O)c2ccc(OC(=O)C(C)Oc3ccc(Cl)cc3C)cc2)cc1 (stereo not drawn),7.9µM*,2%
Cc1ccccc1Cn1c(SCc2ccc(C(=O)NCCc3ccccc3)cc2)nc2ccncc21,2%,-9%
COc1cc(OC)c(NC(=O)Nc2c(C)n(C)n(-c3ccccc3)c2=O)cc1Cl,-14%,-1%
Cc1sc(N/N=C/c2cccnc2)nc1-c1ccc(Cl)cc1,16µM*,-7%
CCc1ccc(NC(=O)CO/N=C(\C)c2cc3ccccc3o2)cc1,-9%,-9%
COc1ccc(-c2nc(C)c(CCNC(=O)c3ccco3)s2)cc1,0%,-7%
Cc1ccc(S(=O)(=O)N(CC(=O)NCc2ccco2)Cc2ccccc2F)cc1,14%,-2%
COc1ccc(-c2oc3ncn4nc(COc5ccccc5)nc4c3c2-c2ccc(OC)cc2)cc1,4µM*,-10%
CCCN(CCO)Cc1ccc2ccccc2c1,2%,0%
Cc1ccc(N2CC(C(=O)Nc3nnc(SCC(=O)Nc4cc(C)on4)s3)CC2=O)cc1 (stereo not drawn),7.9µM*,0%
CC(C)(C)OC(=O)N[C@@H](Cc1ccccc1)c1nnc(SCC(=O)c2ccc(Cl)cc2)o1,?,0%
Cc1ccc(-c2nc3ccccc3s2)cc1NC(=S)NC(=O)/C=C/c1ccco1,16µM*,0%
CCCNC(=O)c1cc(-c2ccco2)on1,-15%,-3%
C[C@]12O[C@H]1[C@@H](O)C(Br)=C(CO)[C@H]2O,0%,2%
SMILES,Cruzain noTriton,Cruzain inh Det
COC(=O)[C@@]1(Cc2ccc(OC)cc2)[C@H]2c3cc(C(=O)N(C)C)n(Cc4ccc(C)c(F)c4F)c3C[C@H]2CN1C(=O)c1ccccc1,?,-4%
CN(C)c1ccc(-c2ccc3ncnc(NC4CC4)c3c2)cc1,-11%,-4%
COc1ccc(/C=N/NC(=O)c2ccccc2Cl)cc1CSc1nc2ccccc2s1,16µM*,-8%
COC(CNC(=O)c1ccc2nc(-c3cccs3)c(-c3cccs3)nc2c1)OC,29%,-12%
Cc1ccc(OP(=O)(Oc2ccc(C)cc2)N2C=Cc3ccccc3[C@H]2C#N)cc1,-9%,-6%
Cc1ccc(S(=O)(=O)CC(=O)N2CCN(c3nc4c(F)cccc4s3)CC2)cc1,12%,-5%
O=C(Nc1nc2c(F)cccc2s1)c1ccc(S(=O)(=O)N2CCCc3ccccc32)cc1,-1%,1%
CN(C)c1nc(N)nc(Nc2ccccc2C#N)n1,7%,-1%
CCCCCC(=O)Nc1nc(C)c(-c2csc(Nc3cc(Cl)ccc3OC)n2)s1,3.2µM*,0%
O=C(NCCc1ccccc1)c1cnc2sc(N3CCCCCC3)nn2c1=O,0%,-1%
O=C1C2C3C=CC(C3=C(c3ccccc3)c3ccccc3)C2C(=O)N1CCO (stereo not drawn),?,-8%
Cc1ccc(NC(=O)Cn2c(/C=C/c3ccccc3)nc3ccccc32)cc1C,16µM*,-12%
O=C(COc1ccccc1)NC1CCCCC1,2%,-2%
CCCn1c(-c2ccc(F)cc2)nc2c(NC(C)CN(C)C)nc(C)nc21 (stereo not drawn),-6%,1%
CCC(CO)NC(=O)[C@@H]1C=C2c3cccc4[nH]cc(c34)C[C@H]2N(C)C1 (stereo partly drawn),?,-8%
O=C(Nc1ccc2oc(-c3ccc4ccccc4c3)nc2c1)c1cc(Br)ccc1Cl,-1%,0%
COc1cccc(/C=N/NC(=O)c2ccc(=O)n(C)c2)c1O,-12%,-3%
COc1cc2c(cc1O)C[C@H]1c3c(cc(OC)c(O)c3-2)CCN1C,0%,-4%
CSc1cc(-c2ccccc2)n(Cc2c(Cl)cccc2Cl)c(=O)c1C#N,10µM*,0%
COc1ccc(-c2nn(CC(=O)Nc3ccc(Cl)c(Cl)c3)c(=O)c3ccccc23)cc1,7.9µM*,-1%
